Assay outcomes as filed in PubChem BioAssay.
Hits are enriched below; roughly 7.9% of the tested compounds scored in any of these assays.
HT1080 IDH1KD tx – toxicity to HT-1080 IDH1 knockdown cells (counter line); HT-1080 IDH1 knockdown viability, ATP luminescence, 48 h; Potency, µM (doses to about 46.1 µM), usual class: cytotoxic; 2% of 360,000 active; AID 686971
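HT-1080-IDH1KD cells (IDH1 knocked down), 750/well in RPMI with 5% FBS, treated with compound 48 h at 37 degrees C. Viability by CellTiter-Glo luminescence, normalised to DMSO and no-cell wells; concentration-response curves classed.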
MCF10A rereplic – DNA re-replication induction in MCF 10a cells; 2.9% of 350,000 active; AID 624296; Potency, µM (highest dose often 46.1 µM), usual class: activators; MCF 10A DNA re-replication, Hoechst nuclear intensity, 48 h; further: nearly all actives have a fitted effect of over 50% in size
HT1080-NT tox – kills 2HG-producing HT-1080-NT fibrosarcoma cells; 1.6% of 360,000 active; Potency, µM (doses to about 46.1 µM), usual class: cytotoxic; HT-1080-NT fibrosarcoma viability, CellTiter-Glo ATP luminescence, 48 h; AID 686970;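 further: NT is the 2HG producing partner of a matched IDH1 knockdown line; nearly all actives have a fitted effect of over 55% in size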
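A 48-hour cytotoxicity screen used HT-1080-NT cells plated 2 hours before compound delivery. ATP-based CellTiter-Glo luminescence measured viability, normalized to DMSO and no-cell controls.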
KB-V1 MDR tox – KB-V1 MDR subline cytotoxicity | KB-V1 MDR cells viability, CellTiter-Glo, 72 h | Potency, µM (series often up to 46.1 µM), hits mostly cytotoxic | 3.4% of 400,000 active | AID 1347076; further: nearly all actives have a fitted effect of over 60% in size
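qHTS viability screen in drug-selected KB-V1 MDR cells: 72 h compound treatment at 37 degrees C, ATP luminescence end point.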
SW480 rerep – DNA re-replication induction in SW480 cells; SW480 DNA re-replication, Hoechst DNA content imaging, 48 h; Potency, µM (highest dose often 46.1 µM), hits mostly activators; 1.8% of 340,000 active; further: nearly all actives have a fitted effect of over 55% in size
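Per well, 250 cells were exposed to pinned compound for 48 hr. Nuclear DNA was visualised with Hoechst (40 min, 37 C) and total object intensity recorded by fluorescence scanning.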
KB-3-1 cytotox – kills parental KB-3-1 adenocarcinoma cells; KB-3-1 viability, CellTiter-Glo ATP luminescence, 72 h; Potency, µM (series often up to 46.1 µM), most hits filed as cytotoxic; 1.4% of 400,000 active; AID 1347075; further: nearly all actives have a fitted effect of over 60% in size
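Parental KB-3-1 adenocarcinoma cells in phenol-red-free DMEM with 10% FBS were pin-treated with compounds at several concentrations, incubated 72 h at 37 °C, and viability read by CellTiter-Glo luminescence; concentration-effect curves were fitted after normalization.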
A number is an active result; - = inactive; ? = inconclusive; . = no result shown; ! = a repeat was not active; [ ] = remark or other dose. The call rests on the fitted dose curve; in most records, active means well fitted curve in the direction sought with a large enough effect; inconclusive means small, poorly fitted or top-dose-only effect, or another doubt; inactive means no such curve, though single readings can be large; an effect the other way counts as inactive or inconclusive.

SMILES	HT1080 IDH1KD tx	MCF10A rereplic	HT1080-NT tox	KB-V1 MDR tox	SW480 rerep	KB-3-1 cytotox
COc1cccc(C(=O)Nc2ccc(-c3cn4cccnc4n3)cc2)c1OC	.	.	.	-	.	-
O=C(O)C1C=CC(C(=O)O)c2ccccc21 (stereo unspecified)	-	.	-	-	.	-
COc1ccc(C(c2sc3ncnn3c2O)N2CC(C)OC(C)C2)cc1OC (stereo unspecified)	-	-	-	-	?	?
N=c1c(S(=O)(=O)c2ccc(Br)cc2)cc2c(=O)n3ccccc3nc2n1CCN1CCOCC1	-	16µM	-	-	?	-
Cc1c(NC(=O)CSc2nnc(-c3ccncc3)n2C)c(=O)n(-c2ccccc2)n1C	-	.	-	-	.	-
COc1ccc(C(=O)Nc2ccc(S(=O)(=O)NC(C)(C)C)cc2)cc1[N+](=O)[O-]	-	0.13µM	-	?	-	-
C(=C\c1ccccc1)/CN1CCN(C(c2cc3ccccc3o2)c2nnnn2C2CCCC2)CC1 (stereo unspecified)	-	.	-	-	.	?
CCC(CC)NC(=O)c1cc(S(=O)(=O)N2CCCCC2)ccc1N1CCOCC1	-	-	-	-	-	-
N#Cc1c(Cl)nsc1NC(=O)c1ccccc1	13µM	?	8.2µM	7.3µM	-	?
CCOc1ccc(-n2c(N)c(C(=O)NCc3ccco3)c3nc4ccccc4nc32)cc1	?	13µM	?	?	?	-
CN(C)c1ccc(CNC(=O)CCC(=O)N2Cc3ccccc3Oc3ncccc32)cc1	.	.	.	-	.	-
CC1CCC(C(C)C)C(OC(=O)COC(=O)c2ccc(N)cc2)C1 (stereo unspecified)	-	23µM	-	-	-	-
COc1cc(C(C)=O)ccc1Oc1ncnc2c1cnn2-c1ccccc1	-	-	-	15µM	-	-
CS(=O)(=O)c1ccc(C(=O)OCC(=O)N2CCCC2)cc1[N+](=O)[O-]	.	.	.	-	.	-
O=C(NCc1ccco1)c1cc(C(=O)C2CCCCC2)c[nH]1	-	-	-	10.3µM	-	-
CCOC(=O)C1=C(c2ccccc2)NC(=S)NC1c1cc([N+](=O)[O-])ccc1OC (stereo unspecified)	-	-	-	-	-	-
O=c1cc(-c2ccccc2)oc2ccc(O)cc12	-	-	-	5.8µM	-	-
Cc1cccc(N2CCN(C(=O)CS(=O)(=O)c3cccc4nsnc34)CC2)c1C	.	.	.	-	.	-
CC(=O)Nc1ccc(N(C(=O)Cc2c[nH]c3ccccc23)C(C(=O)NC2CCCCC2)c2ccco2)cc1 (stereo unspecified)	-	-	-	-	-	-
O=C1NC[C@H](CCCCN2C[C@H](Cc3ccc(O)cc3)N(CCC3CCCCC3)C(=O)C2=O)N(CCc2ccc(O)cc2)C1=O	?	.	-	-	.	-
CCCCc1c(-c2cccc(Br)c2)ncn1CCc1ccccc1OC	?	.	15µM	10µM	.	?
Cc1cnc2c(c1SCC(=O)NCc1ccccc1Cl)c(=O)n(C)c(=O)n2C	.	.	.	-	.	-
O=S(=O)(c1ccc(Cl)cc1)c1nc(-c2cccs2)oc1N1CCCCC1	.	.	.	?	.	-
COc1ccc(OC)c(/C=C2\N=C(c3ccccc3)OC2=O)c1	-	-	-	-	-	-
CCOC(=O)c1ccc(-c2csc(NC(=O)CN3CCC(C)CC3)n2)cc1	?	?	26µM	-	-	-
SMILES	HT1080 IDH1KD tx	MCF10A rereplic	HT1080-NT tox	KB-V1 MDR tox	SW480 rerep	KB-3-1 cytotox
COc1ccc(S(=O)(=O)N2CCCCCC2)cc1NC(=O)CCNC(=O)c1ccccc1Cl	-	.	-	-	.	-
CCOC(=O)C1=CCN(S(=O)(=O)c2ccccc2Br)C1c1ccccc1 (stereo unspecified)	-	.	?	?	.	-
CN(C(=O)CN1CCN(c2ccccc2F)CC1)C1CCCc2ccccc21 (stereo unspecified)	-	?	-	-	-	-
Cc1csc(Sc2ccc([N+](=O)[O-])cc2C(=O)OCC(=O)NC2CCCC(C)C2C)n1 (stereo unspecified)	-	17.8µM	-	-	?	-
CCOc1cc(/C=N/NC(=O)CN(CCc2ccccc2)S(=O)(=O)c2ccc(NC(C)=O)cc2)ccc1O	-	-	?	?	-	-
COCOc1cccc(CN2CCC2(C)C(=O)Nc2ccc(OC)c(OC)c2)c1 (stereo unspecified)	-	.	-	-	.	-
O=C(COc1cccc(NC(=O)c2cccs2)c1)c1ccc(F)cc1	-	?	-	7.3µM	-	-
Cc1csc(/C(=N\O)c2csc(C)n2)n1	16µM	-	?	-	-	-
O=C(NCCCc1ccccc1)C1CC(=O)N(c2ccc3c(c2)OCCO3)C1 (stereo unspecified)	-	-	-	23µM	-	-
CC1=C(C(=O)N2CCCCCC2)CC(CC(=O)NC2CCCCC2)C(=O)N1Cc1ccc(C(C)(C)C)cc1 (stereo unspecified)	-	.	-	-	.	-
N#CCC(=O)Nc1ccc(C(=O)NNC(=O)CCN2CCN(c3ccccc3)CC2)cc1	-	-	-	-	-	-
CCOc1ccc(-c2nc(N)ncc2-c2ccc(OC)cc2)c(O)c1	-	-	-	7.3µM	?	?
Cc1cc(C(=O)Nc2cnn(Cc3ccc(Cl)cc3Cl)c2)no1	-	-	-	13µM	-	-
COc1ccc2c(c1)-c1c(sn(-c3ccc(OC)c(OC)c3)c1=S)C(C)(C)N2	18.4µM	-	?	-	-	-
CN1CCN(C(=O)c2ccc3c(=O)n(CCc4ccccc4)c(=S)[nH]c3c2)CC1	-	-	-	-	-	?
Cc1c(C(=O)N2CCC(C)CC2)sc2ncn(CC(=O)N3CCC(C)CC3)c(=O)c12	-	-	-	-	?	-
O=C(Cn1c(=O)oc2ccccc21)Nc1ccccc1Cl	-	-	-	-	-	-
C#CCN1C(C)=C(C(=O)OC)C(c2cccc([N+](=O)[O-])c2)C(C(=O)OCC)=C1C (stereo unspecified)	-	-	?	12µM	-	-
Nc1nc(-c2ccccc2)c(N=Nc2ccccc2Cl)s1	18.4µM	?	?	-	-	?
Cc1cc(CN2CCCC(N3CCc4ccccc4C3)C2)cc(C)c1O (stereo unspecified)	-	-	-	-	?	-
O=C(O)c1ccccc1C(=O)N1CCN(Cc2ccc3c(c2)OCO3)CC1	-	-	-	-	-	-
